Source: PubChem BioAssay (EPA / NIEHS)
Several values for one entry are separate records, joined by “and”; a condition that tells them apart may be missing. Identical values can stand only once. Activity calls are given as the source filed them. The calls were made as follows: active = hit-call score of the fitted dose curve at least 0.9, where 1 is the maximum; inactive = score below 0.9.

These molecules were tested on Plasminogen Activator Inhibitor-1 (PAI1), SERPINE1 (gene 5054) (assay: BSK_BF4T_PAI1: BioMAP Diversity Plus: BF4T Assay for Plasminogen Activator Inhibitor-1 (PAI1) Biomarker Activity (AID 2284273)). Details: primary human bronchial epithelial cells with fibroblasts.
Method in brief: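 Co-culture of human bronchial epithelial cells and dermal fibroblasts exposed to compound for 24 h. PAI-1 measured by ELISA; activity fitted in positive direction versus DMSO. Parallel SRB staining assessed overt cytotoxicity.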
In the case of `FC(F)(F)C(F)(F)C(F)(F)CC1CO1` (configuration not stated), the outcome is reported as “inactive”.
`OCC(F)(F)C(F)(F)C(F)(F)C(F)(F)C(F)(F)C(F)(F)C(F)(F)C(F)(F)CO` was tested, and the AC50 was 15.1 µM (active) and 13.6 µM (active).
With `FC(F)(F)C(F)(F)C(F)(F)C(F)(F)C(F)(F)C(F)(F)C(F)(F)CCI` the outcome was “inactive”.
For `NC(O)(C(F)(F)F)C(F)(F)F`, the outcome was “inactive”.
`OCCCCC(F)(F)C(F)(F)C(F)(F)C(F)(F)F` was tested, and the outcome was “inactive”.
`O=C(F)C1(F)C(F)(F)C(F)(F)C(F)(F)C(F)(F)C1(F)F` was tested, and the outcome was “inactive”.
For `OC(O)C(F)(F)C(F)(F)F`, the outcome was “inactive”.
`CN(C(=O)C(F)(F)C(F)(F)C(F)(F)F)[Si](C)(C)C` was tested, and the outcome was “inactive”.
In the case of `OCCCC(F)(F)C(F)(F)C(F)(F)C(F)(F)C(F)(F)C(F)(F)C(F)(F)C(F)(F)F`, the AC50 is reported as 20.7 µM (active) and 30 µM (active).
For `O=C(O)CCC(F)(F)C(F)(F)C(F)(F)F`, the outcome was “inactive”.
`NC(=O)C(F)(F)C(F)(F)C(F)(F)C(F)(F)C(N)=O` was tested, and the outcome was “inactive”.
With `NC(=O)C(F)(F)C(F)(F)C(F)(F)F` the outcome was “inactive”.
